Measurements published in PubChem BioAssay AID624117 (National Center for Advancing Translational Sciences (NCATS), 2012).
Records with an inconclusive call do not appear. A call without a number means that no potency is given here. The source made the active and inactive calls. Calls come from the whole dose curve; as a rule, active = well fitted curve in the direction sought with a large enough effect; inconclusive = small, poorly fitted or top-dose-only effect, or another doubt; inactive = no such curve, though single readings can be large or run the other way.
Potency is the fitted concentration of half-maximal effect.

Assay: qHTS Assay for Rab9 Promoter Activators: Hit Validation Using Renilla Luciferase Read-Out
Conditions: Huh7 NPC1 promoter Renilla luciferase reporter, 24 h; series mostly up to 76.9 µM
How it was run: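 Huh7 cells stably carrying NPC promoter-luciferase, 1,500 cells/well, exposed to compound for 24 h at 37 deg C. Luminescence read 10 min after […] addition; validation of firefly-read primary hits.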
With `COc1ccc(-c2csc(Nc3ncccn3)n2)cc1C` the Potency was “inactive”.
In the case of `O=C(O)C1=CC[C@@H](c2ccc(Cl)cc2)N(S(=O)(=O)c2ccc(Cl)cc2)[C@H]1c1ccccc1`, the Potency is reported as “inactive”.
In the case of `Cc1nnc2n(c1=O)N=C(c1ccc(Cl)cc1)CS2`, the Potency is reported as “inactive”.
In the case of `CCOc1cc(C2C(C#N)=C(N)Oc3n[nH]c(C)c32)ccc1OCCN1CCOCC1` (stereo not drawn), the Potency is reported as “inactive”.
For `O=C(CSc1ncccn1)Nc1cccc2ccccc12`, the Potency was “inactive”.
For `COc1ccc(C(=O)OCC(=O)N2CCCC2=O)c(OC)c1`, the Potency was “inactive”.
For `CC1CC(C)CN(CC(=O)N2CCOCC2)C1` (stereo not drawn), the Potency was “inactive”.
With `NNC(=O)c1cccc(S(=O)(=O)Nc2cc(Cl)ccc2Cl)c1` the Potency was “inactive”.
With `COC(=O)c1ccccc1S(=O)(=O)NNC(=O)Nc1ccccc1` the Potency was “inactive”.
In the case of `CC(=O)NC(CCCN1C(=O)c2ccccc2C1=O)c1nnn(C)n1` (stereo not drawn), the Potency is reported as “inactive”.
For `Cc1ccc(N=Cc2sc(O)c3ccccc23)c(C)c1`, the Potency was “inactive”.
With `O=C(O)CSc1nnc(-c2ccncc2)n1CCc1ccccc1` the Potency was “inactive”.
With `Cc1ccc(C(=O)Nc2nnc(S(=O)(=O)N3CCOCC3)s2)cc1` the Potency was “inactive”.
For `CC(=O)NC(=S)Nc1ccc2oc(-c3cc(F)c(F)cc3Cl)nc2c1`, the Potency was “inactive”.
For `CCCCn1c(Nc2ccc(OC)cc2)nc2ccccc21`, the Potency was “inactive”.
In the case of `Cc1ccc(NC(=O)NC(=O)c2ccccc2)cc1F`, the Potency is reported as “inactive”.
In the case of `O=C(N/N=C/c1ccc(-c2ccc(Br)cc2)o1)c1ccc2c(c1)OCO2`, the Potency is reported as “inactive”.
For `COC(=O)CSc1nc2cc3c(cc2cc1C#N)OCO3`, the Potency was “inactive”.
For `Cc1ccccc1NC(=O)Cc1nc(COC(=O)CC(C)c2ccccc2)cs1` (stereo not drawn), the Potency was “inactive”.
In the case of `Nc1ccccc1C(=O)N/N=C1/C2CN3CCN(C2)CC1(Cc1ccccc1)C3`, the Potency is reported as “inactive”.
With `COc1ccc(NC(=O)Nc2ccc(Cc3ccncc3)cc2)cc1OC` the Potency was “inactive”.
For `Cc1ccc(S(=O)(=O)/N=C(/Nc2ccccn2)c2ccc(Cl)cc2)cc1`, the Potency was 20.7 µM (active).
With `O=C(CCCOc1ccc(Cl)cc1)N1CCCCC1` the Potency was “inactive”.
For `COc1ccc(-c2noc(N3CCCC(C(=O)Nc4ccccc4F)C3)n2)cc1` (stereo not drawn), the Potency was “inactive”.
In the case of `CN(C)/C=N/c1c(C#N)cnn1-c1nc2ccccc2s1`, the Potency is reported as “inactive”.
For `Cc1nc2sc(C(=O)OC(C)C)c(N)c2c(C)c1C`, the Potency was “inactive”.
For `CC(Sc1ncnc2c1cnn2-c1ccccc1)C(=O)Nc1ccc(N2CCOCC2)cc1` (stereo not drawn), the Potency was “inactive”.
In the case of `O=C(NNC(=O)C1COc2ccccc2O1)c1ccccc1O` (stereo not drawn), the Potency is reported as “inactive”.
With `CCOC(=O)CSc1nc2cc(C)ccc2cc1C#N` the Potency was “inactive”.
In the case of `CCCN(CCC)CCCNC(=O)c1cc2cc3ccc(Cl)cc3nc2o1`, the Potency is reported as “inactive”.
For `CCCCc1cc(=O)oc2cc(OCC(=O)N3CCOCC3)ccc12`, the Potency was “inactive”.
With `CC(=O)c1cccc(NC(=O)N2CCOCC2)c1` the Potency was “inactive”.
In the case of `COC(=O)Nc1nc2ccc(Br)cc2s1`, the Potency is reported as “inactive”.
In the case of `Cc1csc(NC(=O)CSc2nnc(-c3ccncc3)o2)n1`, the Potency is reported as “inactive”.
In the case of `CCN(C(=O)COC(=O)c1ccc(C=O)cc1)c1c(N)n(Cc2ccccc2)c(=O)[nH]c1=O`, the Potency is reported as “inactive”.
For `COCCNC(=O)C1CCC(CNS(=O)(=O)c2ccc(F)cc2)CC1` (stereo not drawn), the Potency was “inactive”.
In the case of `CC1CCCN(S(=O)(=O)c2ccc(C(=O)Nc3nnc(-c4ccncc4)o3)cc2)C1` (stereo not drawn), the Potency is reported as “inactive”.
In the case of `COCC1CCN(C(=O)c2ccc3oc(Cc4ccccc4)nc3c2)C1` (stereo not drawn), the Potency is reported as “inactive”.
